Source: ChEMBL document CHEMBL1157539, “Thousands of chemical starting points for antimalarial lead identification” (Nature, 2010)

Key:
Format in all cases: functional
[1] = tested on: Plasmodium falciparum; assay: GSK_TCMDC: Inhibition of Plasmodium falciparum 3D7 in whole red blood cells, using parasite LDH activity as an index of growth. Test compounds present at 2uM
[2] = tested on: Plasmodium falciparum; assay: GSK_TCMDC: Inhibition of Plasmodium falciparum Dd2 in whole red blood cells, using parasite LDH activity as an index of growth. Test compounds present at 2uM
[3] = tested on: HepG2; assay: GSK_TCMDC: Percent inhibition of human HepG2 cell line. Test compounds present at 10uM.

`Fc1ccc(-c2cc3ncnc(N4CCN(CCN5CCCC5)CC4)c3s2)cc1` was tested, and the Inhibition [1] was 98%, the Inhibition [2] was 40% and the Inhibition [3] was 25%.
With `CCCCOc1ccc(C(=O)C(CCC(CNC(C)(C)C)C(=O)c2ccc(OCCCC)cc2)CNC(C)(C)C)cc1.Cl` (stereo not given) the Inhibition [1] was 94%, the Inhibition [2] was 92% and the Inhibition [3] was 100%.
`COc1ccc(Cl)cc1NC(=O)CN(C)C(=O)c1cnn(-c2ccccc2)n1` showed an Inhibition [1] of 100%, an Inhibition [2] of 99% and an Inhibition [3] of 0%.
`O=C(Nc1cccnc1)c1cc(-c2cccnc2)nc2ccc(Br)cc12` gave an Inhibition [1] of 99%, an Inhibition [2] of 60% and an Inhibition [3] of 9%.
`CCCc1cn2c3c(cc(C(=O)N[C@@H](Cc4ccccc4)[C@H](O)CNC4CCCCC4)cc13)N(CC)S(=O)(=O)CC2.O=CO` showed an Inhibition [1] of 98%, an Inhibition [2] of 98% and an Inhibition [3] of 2%.
In the case of `C=CCc1cc(SC)ccc1Oc1ccc(N)cc1.Cl`, the Inhibition [1] is reported as 96%, the Inhibition [2] is reported as 2% and the Inhibition [3] is reported as 12%.
Work on `Cc1cc(C(F)(F)F)n2nc(C3CCN(Cc4cc(C)c(O)c(C)c4)C3)cc2n1.O=C(O)CC(O)(CC(=O)O)C(=O)O` (stereo not given) yielded an Inhibition [1] of 98%, an Inhibition [2] of 99% and an Inhibition [3] of 34%.
With `O=C(c1ccc(Cl)cc1Cl)N1CCCC(C(F)(F)F)C1` (stereo not given) the Inhibition [1] was 95%, the Inhibition [2] was 47% and the Inhibition [3] was 6%.
Molecule `Cc1nc(Nc2ccc(F)cc2)nc(N2CCc3cc(O)ccc3C2C)c1C.Cl` (stereo not given) has an Inhibition [1] of 99%, an Inhibition [2] of 97% and an Inhibition [3] of 0%.
For `Cc1cc(N[C@@H](Cc2ccccc2)C(=O)Nc2ccccc2)nc(NCCN2CCCC2)n1.O=C(O)C(F)(F)F`, the Inhibition [1] was 94%, the Inhibition [2] was 0% and the Inhibition [3] was 8%.
`Cc1ccc(NC(=O)Nc2ccccc2)cc1-c1ccc(C(=O)Nc2ccncc2)cc1` gave an Inhibition [1] of 99%, an Inhibition [2] of 52% and an Inhibition [3] of 67%.
`CC(C)NCc1cccc(-c2cccc(-c3nc4ccccc4[nH]3)c2)c1.O=C(O)C(F)(F)F` gave an Inhibition [1] of 100%, an Inhibition [2] of 22% and an Inhibition [3] of 11%.
`Cc1cc(OCC2CCCO2)c2cc(NC(=O)C(=O)Nc3ccc4nc(C)cc(OCC5CCCO5)c4c3)ccc2n1` (stereo not given) showed an Inhibition [1] of 96%, an Inhibition [2] of 32% and an Inhibition [3] of 7%.
In the case of `COc1ccc2nc(-c3ccccc3)cc(NCCN(C)C)c2c1`, the Inhibition [1] is reported as 100%, the Inhibition [2] is reported as 23% and the Inhibition [3] is reported as 0%.
`COc1cc2nc(NCCc3ccccc3)nc(NCCCc3ccccc3)c2cc1OC` gave an Inhibition [1] of 100%, an Inhibition [2] of 100% and an Inhibition [3] of 21%.
Molecule `NC(=O)c1cccc(C(=O)Nc2ccc(-c3cccc(-c4nc5cc(C(F)(F)F)ccc5[nH]4)c3)cc2)c1` has an Inhibition [1] of 100%, an Inhibition [2] of 86% and an Inhibition [3] of 74%.
For `Cc1cc(N2CCCCC2)nc2ccc(NC(=O)c3cncc(Br)c3)cc12`, the Inhibition [1] was 100%, the Inhibition [2] was 86% and the Inhibition [3] was 0%.
In the case of `Cc1cc(C)cc(OCC(O)CN(Cc2cc(Cl)cc(Cl)c2)C(=O)Nc2ccc([N+](=O)[O-])cc2)c1` (stereo not given), the Inhibition [1] is reported as 95%, the Inhibition [2] is reported as 38% and the Inhibition [3] is reported as 0%.
`Cc1cc2nc(-c3ccc(/C=C/C(=O)NCCCc4ccccc4)cc3)[nH]c2cc1C` was tested, and the Inhibition [1] was 96%, the Inhibition [2] was 13% and the Inhibition [3] was 15%.
For `O=C(Nc1ccc(Br)c(C(F)(F)F)c1)c1cccc([N+](=O)[O-])c1`, the Inhibition [1] was 94%, the Inhibition [2] was 3% and the Inhibition [3] was 24%.
`CC(=O)c1cccc2cc(C(=O)NC3CCC(CCN4CCc5ccc(C#N)cc5C4)CC3)[nH]c12.Cl` (stereo not given) was tested, and the Inhibition [1] was 100%, the Inhibition [2] was 17% and the Inhibition [3] was 12%.
Work on `Cc1ccc(-c2noc(COc3ccccc3C(=O)NC3CCCC3)n2)cc1` yielded an Inhibition [1] of 89%, an Inhibition [2] of 92% and an Inhibition [3] of 9%.
In the case of `COc1ccccc1NC(=O)Nc1ccc(-c2ccc(-c3nc4cccc(C)c4[nH]3)s2)cc1`, the Inhibition [1] is reported as 100%, the Inhibition [2] is reported as 99% and the Inhibition [3] is reported as 71%.
With `Cc1cnc(Nc2ccccc2)nc1N[C@@H](CCCN)C(=O)Nc1ccccc1.O=C(O)C(F)(F)F` the Inhibition [1] was 100%, the Inhibition [2] was 0% and the Inhibition [3] was 0%.
Molecule `Oc1cc(NC[C@H]2CCC[C@@H]2NCc2cc(Br)cc(Br)c2)nc2ccccc12` has an Inhibition [1] of 100%, an Inhibition [2] of 45% and an Inhibition [3] of 21%.
For `Cc1cccc2nc(-c3ccc(-c4cccc(CNCc5ccc(CN)cc5)c4)s3)[nH]c12.O=C(O)C(F)(F)F`, the Inhibition [1] was 99%, the Inhibition [2] was 48% and the Inhibition [3] was 11%.
`CC(CCCCC(=O)Nc1ccc(C(F)(F)F)cc1)NCC(O)c1cccc(Cl)c1` (stereo not given) showed an Inhibition [1] of 99%, an Inhibition [2] of 92% and an Inhibition [3] of 51%.
In the case of `Cc1cccn2c(=O)c3cc(C(=O)NCCN4CCOCC4)c(=N)n(CCc4ccccc4)c3nc12`, the Inhibition [1] is reported as 100%, the Inhibition [2] is reported as 85% and the Inhibition [3] is reported as 13%.
With `COc1ccc(CN2CCC(NCc3cccc(C(F)(F)F)c3)CC2)cc1.O=C(O)C(F)(F)F` the Inhibition [1] was 99%, the Inhibition [2] was 8% and the Inhibition [3] was 6%.
In the case of `O=C(N[C@H]1CCN(CCc2ccc(O[C@H]3CCNC3)c(Cl)c2)C1)c1ccc(Cl)c(Cl)c1.O=C(O)C(F)(F)F`, the Inhibition [1] is reported as 100%, the Inhibition [2] is reported as 0% and the Inhibition [3] is reported as 26%.
